BAZ2B inh: qHTS Assay for Inhibitors of BAZ2B | Bromodomain adjacent to zinc finger domain protein 2B (Homo sapiens), Q9UIF8 | AlphaScreen BAZ2B-H3K14Ac peptide displacement | Potency, µM (series often up to 114 µM), inactives show at the highest dose activity change, negative = inhibition, actives largely listed as inhibitors | actives 4.4% (n = 360,000) | AID 504333, 2011; further: on the % scale 0 is the no-effect control and ±100 the full control effect; nearly all actives have a fitted effect of over 60% in size
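Compounds, titrated to a top concentration of 110 uM, were incubated 30 min at room temperature with preformed BAZ2B/acetyl-K14 H3 peptide complex (50 nM each). Proximity signal was measured by AlphaScreen after 20 min with beads.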
JMJD2A Tudor inh: qHTS Assay for Inhibitors of JMJD2A-Tudor Domain; AlphaScreen JMJD2A-Tudor / H3K4me3 peptide binding; Potency, µM (titrated, usually from 114 µM), without a hit: top-dose activity change, negative = inhibition, usual class: inhibitors; actives 4.4% (n = 390,000); further: on the % scale 0 is the no-effect control and ±100 the full control effect; nearly all actives have a fitted effect of over 50% in size
VDR inh: Inhibitors of the vitamin D receptor (VDR): qHTS. VDR-SRC2-3 peptide fluorescence polarization, 2 h. Potency, µM, inactives show max response, negative = inhibition, actives largely listed as inhibitors. actives 0.93% (n = 400,000). AID 504847, 2011; further: on the % scale 0 is the no-effect control and ±100 the full control effect
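Two reagent solutions held at 4 deg C in the dark were dispensed, compounds pinned at 23 nl, and the mixture incubated 2 h at room temperature. Read-out: fluorescence polarization of VDR–SRC2-3 peptide binding.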
PLK1 PBD block: qHTS for Inhibitors of PLK1-PDB (polo-like kinase 1 - polo-box domain): Primary Screen. Serine/threonine-protein kinase PLK1 (Homo sapiens), P53350. Plk1 PBD binding of FITC phosphopeptide, fluorescence polarization. Potency, µM, for inactives: max response, negative = inhibition, actives largely listed as inhibitors. actives 2.8% (n = 360,000). AID 720504, 2013; further: series mostly up to about 57 µM; on the % scale 0 is the no-effect control and ±100 the full control effect; nearly all actives have a fitted effect of over 65% in size
L3MBTL1 block: qHTS Assay for the Inhibitors of L3MBTL1 | actives 0.66% (n = 230,000) | AlphaScreen L3MBTL1–H3K9me1 peptide binding | Potency, µM (highest dose often 57.1 µM), for inactives: at the top dose activity, negative = inhibition, usual class: inhibitors | AID 485360, 2010; further: on the % scale 0 is the no-effect control and ±100 the full control effect; nearly all actives have a fitted effect of over 60% in size
Target sequence (Q9Y468 whole entry, looked up): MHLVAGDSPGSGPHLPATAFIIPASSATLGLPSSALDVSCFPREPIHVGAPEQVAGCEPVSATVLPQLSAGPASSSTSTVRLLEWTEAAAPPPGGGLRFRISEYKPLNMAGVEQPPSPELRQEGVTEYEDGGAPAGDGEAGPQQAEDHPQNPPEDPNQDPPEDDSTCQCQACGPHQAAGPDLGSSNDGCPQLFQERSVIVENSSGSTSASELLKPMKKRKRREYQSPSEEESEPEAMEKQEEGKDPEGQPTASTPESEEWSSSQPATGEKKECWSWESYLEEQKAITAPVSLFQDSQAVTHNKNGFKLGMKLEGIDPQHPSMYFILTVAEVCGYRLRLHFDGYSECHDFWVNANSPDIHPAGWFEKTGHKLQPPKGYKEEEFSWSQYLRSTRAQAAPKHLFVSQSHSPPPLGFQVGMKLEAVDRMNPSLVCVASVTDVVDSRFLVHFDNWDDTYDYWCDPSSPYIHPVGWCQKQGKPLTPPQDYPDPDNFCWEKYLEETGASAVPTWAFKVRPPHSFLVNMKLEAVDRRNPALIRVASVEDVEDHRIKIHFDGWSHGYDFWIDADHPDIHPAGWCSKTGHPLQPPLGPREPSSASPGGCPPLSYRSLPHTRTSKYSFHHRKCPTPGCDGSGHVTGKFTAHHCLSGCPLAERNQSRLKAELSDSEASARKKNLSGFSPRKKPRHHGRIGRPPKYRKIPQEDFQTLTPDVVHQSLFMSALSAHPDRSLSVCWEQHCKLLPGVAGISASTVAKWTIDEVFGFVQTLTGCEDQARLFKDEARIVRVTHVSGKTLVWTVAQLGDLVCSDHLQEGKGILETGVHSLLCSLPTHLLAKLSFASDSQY
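L3MBTL1 (50 nM) pre-complexed 30 min with biotinylated H3(1-15)K9me1 peptide (75 nM), then compounds added for 30 min at room temperature; AlphaScreen streptavidin donor/nickel chelate acceptor beads (10 ug/mL final) read after 30 min dark incubation.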
HP1b chromo inh: HTS for Inhibitors of HP1-beta Chromodomain Interactions with Methylated Histone Tails; actives 0.56% (n = 390,000); Chromobox protein homolog 1 (Homo sapiens), P83916; AlphaScreen HP1-beta / biotin-H3K9me3 peptide binding; Potency, µM (highest dose often 114 µM), for inactives: at the top dose activity change, negative = inhibition, hits mostly inhibitors; further: nearly all actives have a fitted effect of over 70% in size
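Compound inhibition of the preformed complex between 50 nM HP1-beta and 50 nM biotinylated H3K9me3 peptide was read by AlphaScreen. Buffer was PBS pH 7.4 with 0.01% Tween-20. Incubations ran 30 min at room temperature, with 10 ug/mL donor/acceptor beads.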
Starred values were filed as active, the others as inactive; ? = inconclusive; . = no result shown; [ ] = dose if it differs, or a comment. Hits are enriched below; roughly 6.9% of the tested compounds scored in any of these assays. The call rests on the fitted dose curve; in most records, active means well fitted curve in the direction sought with a large enough effect; inconclusive means small, poorly fitted or top-dose-only effect, or another doubt; inactive means no such curve, though single readings can be large; an effect the other way counts as inactive or inconclusive. Potency means the concentration at half of the fitted maximal effect.

SMILES	BAZ2B inh	JMJD2A Tudor inh	VDR inh	PLK1 PBD block	L3MBTL1 block	HP1b chromo inh
COc1ccc(CN(C)c2ccc(-c3nc(-c4ccc(OC)c(OC)c4)no3)cc2[N+](=O)[O-])cc1	-5%	-18%	5%	.	.	29%
CCCn1c(N)c(C(=O)CN(C)CC(=O)Nc2ccc(C)cc2)c(=O)[nH]c1=O	9%	22µM*	4%	3%	-5%	33%
CN(C)/C=C/C=C1C(=O)CCCC1=O	56µM*	?	-6%	-7%	28µM*	?
C=CCn1c(NS(=O)(=O)c2ccccc2)c(S(=O)(=O)c2ccc(C)cc2)c2nc3ccccc3nc21	-19%	12%	?	?	3.5µM*	87%
CC1CCN(S(=O)(=O)c2ccc(C(=O)Nc3nnc(C4CC4)o3)cc2)CC1	50µM*	1%	18%	2%	.	57%
CC(=O)N1CCc2c(sc3c2c(=O)n(-c2ccccc2)c(=O)n3CC(=O)Nc2ccccc2)C1	-2%	79µM*	9%	.	.	9%
CCn1c(-c2nn(C)cc2Cl)n[nH]c1=S	-6%	6.3µM*	1%	-3%	1%	24%
Cc1cc2c(s1)c1cnn(Cc3ccccc3C)c(=O)c1n2C	.	-2%	.	.	.	.
O=C(/C=C/c1ccc(O)cc1)c1ccccc1	-10%	-8%	-15%	0%	-1%	24%
CCc1ccccc1NC(=O)Cn1nnc(-c2nc(-c3ccncc3)no2)c1N	-13%	-1%	11%	.	.	31%
S=C(CN1CCCC1=S)N1CCOCC1	.	-1%	-2%	-15%	.	29%
COc1cc(C)c(CNC2CCCCC2)cc1C	?	5µM*	25%	-1%	.	?
C=CCOc1c(Br)cc(CNn2c(C)n[nH]c2=S)cc1OC	-30%	89µM*	-4%	-6%	-8%	?
COc1cccc(C(=O)Nc2sc3c(c2C#N)CCN(C(C)=O)C3)c1	.	-30%	79µM*	24µM*	.	?
O=C(/C=C/c1ccc([N+](=O)[O-])cc1)NC1CC2CCC1C2 (stereo not drawn)	-28%	?	?	6µM*	3%	-20%
Cc1ccc2c(c1Br)/C(=N/N1C(=O)c3ccccc3C1=O)C(=O)N2	-10%	-19%	?	-19%	1%	35%
O=C(Nc1ccc(Cl)cc1)N1CCN(c2ccccc2)CC1	4%	5%[11.4 µM]	-9%	27µM*	17%	-24%
CCS(=O)(=O)NCC(c1ccco1)N1CCN(c2ccc(OC)cc2)CC1 (stereo not drawn)	11%	-25%	4%	.	.	14%
O=c1c(-c2ccc(F)cc2)nc2cnc(N3CCNCC3)nc2n1C1CC1	.	.	-4%	.	.	.
COc1ccc(-n2cc(-c3ccccc3)[nH]c2=S)cc1	?	8.9µM*	-2%	-11%	-9%	-7%
OCC[C@H]1C[C@H](O)[C@@H](O)[C@@]2(CCCO2)O1	.	-22%	1%	-5%	.	21%
CC(c1ccc(F)cc1)n1c(Cn2ncc3ccccc3c2=O)n[nH]c1=S (stereo not drawn)	1%	13µM*	-17%	-14%	10%	10%
Cc1ccc(CNC(=O)CN2C(=O)C3(SCC(=O)N3c3cc(C)cc(C)c3)c3ccccc32)cc1 (stereo not drawn)	0%[57.1 µM]	-27%	3%	.	.	-7%
Nc1nc(CN2CCN(c3ccccn3)CC2)nc(Nc2ccc(F)cc2)n1	50µM*	50µM*	8%	-7%	.	22%
CN1CCN(C(=S)Nc2ccc(S(N)(=O)=O)cc2)CC1	-19%	6%	-16%	27µM*	-3%	33%
SMILES	BAZ2B inh	JMJD2A Tudor inh	VDR inh	PLK1 PBD block	L3MBTL1 block	HP1b chromo inh
COc1ccccc1N=c1oc2cc(O)ccc2cc1C(=O)NCC1CCCO1 (stereo not drawn)	-9%	-20%	8%	2%	-11%	18%
O=C(NC(NNc1ccc([N+](=O)[O-])cc1)(C(F)(F)F)C(F)(F)F)c1ccccc1Cl	?	?	79µM*	?	-1%	-23%
Cc1ccn2c(NC3CCCC3)c(-c3cccs3)nc2c1	?	10µM*	40µM*	4.2µM*	-6%	-11%
CCOCCn1c(SC)nc2c1c(=O)[nH]c(=O)n2C	13%	89µM*	-17%	24µM*	1%	?
O=C(Cn1c(=O)oc2ccccc21)Nc1n[nH]c(=S)s1	-25%	3.5µM*	?	?	-15%	?
COc1ccc(/C=C(\NC(=O)/C=C/c2ccco2)C(=O)NCCc2nc3ccccc3[nH]2)cc1	50µM*	?	-12%	-8%	-14%	?
Cc1ccc(/C=C/C(=O)c2ccc(C)cc2)cc1	11%	-1%	?	0%	11%	20%
COc1ccccc1N1CCN(/N=C/c2cc(OC)c(OC)c(OC)c2)CC1	?	?	-15%	-8%	?	?
O=C(NCCN1CCOCC1)c1ccc(/C=C2\Sc3ccccc3N(Cc3ccccc3F)C2=O)cc1	?	?	4%	-4%	.	-4%[57 µM]
COc1cc(CN2CCCN(C)CC2)cc([N+](=O)[O-])c1O	?	0.89µM*	?	?	-4%	?
OC(CNCCc1ccc(C(F)(F)F)cc1)COC(c1ccccc1)c1ccccc1 (stereo not drawn)	25µM*	13µM*	5%	-13%	.	?
Cc1cccc(OCCCCCn2ccnc2)c1C	?	-40%	18%	0%	-29%	3%
O=C(O)C1Cc2ccccc2CN1S(=O)(=O)c1ccc2ccccc2c1 (stereo not drawn)	50µM*	50µM*	6%	-23%	.	8%
Cc1cc(C)c(OCC(=O)N(Cc2cccc(F)c2)Cc2ccco2)c(C)c1	46%	0%	8%	.	.	73%
Cc1cccc(C(=O)Nc2cc(S(=O)(=O)N3CCOCC3)ccc2N2CCCC2)c1	-15%	-18%	3%	-3%	-12%	18%
COCc1ccc2oc(C(=O)O)cc2c1	?	-16%[11.4 µM]	-15%	3.4µM*	1%	21%
Nc1cc(=O)nc(SCC(=O)Nc2ccccc2Cl)n1-c1ccccc1	-9%	-8%[11.4 µM]	5%	-9%	14%	20%
O=C1c2ccccc2C(Nc2ccc3c(c2)OCO3)N1Cc1ccc2c(c1)OCO2 (stereo not drawn)	20µM*	45µM*	5%	-1%	?	?
Clc1ccc(OCc2nn3c(C4CCCCC4)nnc3s2)cc1	-1%	-25%	?	21µM*	-3%	-21%
